# Screens deposited in PubChem BioAssay by National Center for Advancing Translational Sciences (NCATS).
# Sampled rows, rich in hits. Any-hit rate of the full collection: about 3%.
# Ub-GFP proteasome: ubiquitin-GFP accumulation via proteasome inhibition; Ubiquitin-GFP reporter cells, proteasome inhibition, GFP fluorescence; response scale: untreated = 0%, 10 µM MG-132 = 100%; Potency, µM (titrated, usually from 45.9 µM), without a hit: top-dose activation (GFP accumulation), usual class: activators; 67,000 tested, under 10 active; AID 526; active = well fitted activation curve with a large enough effect, not every such curve was filed as active; inconclusive = small, poorly fitted or top-dose-only effect, or another doubt; inactive = no such curve, though single readings can be large or run the other way; note: potency is the fitted concentration of half-maximal effect
#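 Proteasome blockade was scored as a rise in GFP-expressing U2OS cells carrying a ubiquitin(G76V)-GFP construct, imaged after 4 hr compound treatment at 37 °C across a 46 uM–2.9 nM series.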
# Tau filament bind: binders of human tau filaments | recombinant tau filaments, thioflavin S fluorescence, 15 h; filaments grown with octadecylsulfate alongside compound | Potency, µM (top dose mostly 57.1 µM), without a hit: top-dose activity change, negative = inhibition | hit rate 2% among 71,000 | AID 596;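 note: potency is the fitted concentration of half-maximal effect; % is set by controls: 0 for no effect and ±100 for the full control effect; actives lower thioflavin S fluorescence by blocking filaments or displacing dye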
# Target sequence (P10636 whole entry, looked up): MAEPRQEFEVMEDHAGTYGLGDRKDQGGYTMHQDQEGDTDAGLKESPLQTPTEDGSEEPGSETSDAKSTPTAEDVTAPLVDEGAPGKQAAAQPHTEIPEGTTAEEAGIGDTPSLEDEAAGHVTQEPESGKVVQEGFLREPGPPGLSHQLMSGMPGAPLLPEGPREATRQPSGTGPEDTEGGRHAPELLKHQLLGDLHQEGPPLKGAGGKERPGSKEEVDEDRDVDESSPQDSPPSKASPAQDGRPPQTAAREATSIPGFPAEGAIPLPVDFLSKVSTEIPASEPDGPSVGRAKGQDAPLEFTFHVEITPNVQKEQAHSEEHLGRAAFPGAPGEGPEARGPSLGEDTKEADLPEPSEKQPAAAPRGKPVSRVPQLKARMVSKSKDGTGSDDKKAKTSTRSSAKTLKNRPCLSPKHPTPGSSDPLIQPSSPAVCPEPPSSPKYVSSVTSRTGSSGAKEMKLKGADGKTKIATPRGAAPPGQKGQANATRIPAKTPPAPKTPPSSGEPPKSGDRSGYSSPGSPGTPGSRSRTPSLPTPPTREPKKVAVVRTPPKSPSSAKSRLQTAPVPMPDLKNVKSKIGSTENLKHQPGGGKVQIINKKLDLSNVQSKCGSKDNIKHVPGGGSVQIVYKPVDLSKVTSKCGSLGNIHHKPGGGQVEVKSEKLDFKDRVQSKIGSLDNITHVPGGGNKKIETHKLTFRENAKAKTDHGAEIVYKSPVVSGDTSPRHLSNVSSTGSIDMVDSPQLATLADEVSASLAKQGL
#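 Quantitative HTS: thioflavine S signal from ODS-induced tau filaments, excited at 450 nm, emission 510 nm. Conditions: 1 uM tau, 30 uM ODS, 15 h at 37 C, pH 7.4.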
# ERK AVP inh: vasopressin-driven ERK pathway inhibition. HEK293-V1b, vasopressin-stimulated pERK AlphaScreen. Potency, µM (titrated, usually from 57.5 µM), without a hit: at the top dose activity, negative = inhibition, actives largely listed as inhibitors. hit rate 0.99% among 72,000. AID 995; note: potency is the fitted concentration of half-maximal effect; % is set by controls: 0 for no effect and ±100 for the full control effect; nearly all actives have a fitted effect of over 55% in size
#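 V1b-HEK293 cells; cpd 30 min 37C; 25 nM vasopressin 5 min; lyse 10 min; AlphaScreen beads 5 hr RT. Normalized to DMSO basal and 25 nM vasopressin; AC50 by Hill fit.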
# HBB splicing: hemoglobin beta splicing modulation | AID 925 | Potency, µM (top dose mostly 46.1 µM), without a hit: top-dose activation, actives largely listed as activators | hit rate 0.06% among 65,000 | HBB splicing reporter cell assay, activation; EGFP reporter with mutant IVS2-654 intron; response scale: normalised to 500 nM splice-correcting PNA; note: potency is the fitted concentration of half-maximal effect; 0% is about no effect
#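 Compounds were applied for 2 days to HeLa EGFP-654 cells, 500/well in Optimem with 2% FCS. The reporter's EGFP is disrupted by mis-splicing of beta-globin intron IVS2-654. Readout: summed well GFP fluorescence from 488 nm laser scanning; reference was 500 nM antisense […] 654 PNA.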
# Hsp90 Hop PPI: changes Hsp90-Hop TPR2A binding signal, up or down; Potency, µM (top dose mostly 57 µM), inactives show at the highest dose activity change, negative = inhibition; hit rate 0.44% among 71,000; AID 595; AlphaScreen TPR2A-His6 binding biotin-Hsp90 C-terminal peptide; active = well fitted curve in either direction with a large enough effect; inconclusive = small, poorly fitted or top-dose-only effect, or another doubt; note: potency is the fitted concentration of half-maximal effect; % is set by controls: 0 for no effect and ±100 for the full control effect
# Epigenetic mod: epigenetic GFP locus derepression in mouse cells; Potency, µM (highest dose often 46.1 µM), for the others: top-dose GFP derepression (activation); hit rate 0.09% among 68,000; mouse C127i GFP locus derepression, cytometry, 30 h; note: % of control where 0% means no effect
#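 Murine C127i mammary cells carrying a silenced, stably integrated CMV-driven GFP reporter were treated with compound for 30 hours at 37 C. After PBS washes, GFP-positive cells were counted by laser-scanning microplate cytometry.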
# Hsp90-TPR2A inh: confirmation and counter-screen of Hsp90 TPR2A co-chaperone interaction disrupters; shares compounds with Hsp90 Hop PPI; AlphaScreen TPR2A-His6 / biotin-Hsp90 peptide binding; activity, negative = inhibition, % at 40 µM or 46 µM, hits read low; hit rate 100% among 45; AID 632;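 active = compound lowering the Hsp90 and TPR2A binding signal, whether or not the linker counterscreen also flagged it as an artifact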
# An asterisk follows results filed as active; i = inactive; ? = inconclusive; . = no result shown; + = active, no number; ! = not active in a repeat; [ ] = remark or other dose. Unless noted, calls come from the whole dose curve; as a rule, active = well fitted curve in the direction sought with a large enough effect; inconclusive = small, poorly fitted or top-dose-only effect, or another doubt; inactive = no such curve, though single readings can be large; an effect the other way counts as inactive or inconclusive.
SMILES,Ub-GFP proteasome,Tau filament bind,ERK AVP inh,HBB splicing,Hsp90 Hop PPI,Epigenetic mod,others
CC[C@@H]1CN2CCc3cc(OC)c(OC)cc3[C@H]2C[C@@H]1C[C@@H]1NCCc2cc(OC)c(OC)cc21,3.0%,14.7%,?,-1.4%,-14.0%,-2.2%,
C[C@]1(C(=O)O)[C@@H]2CC[C@@H](O2)[C@@]1(C)C(=O)O,6.6%,1.8%,7.94µM*,1.4%,-9.8%,0.0%,
CCN1C[C@]2(C)CC[C@@H](O)[C@]34[C@@H]5CC6[C@@H](OC)C[C@@](O)([C@H]5[C@@H]6O)[C@@H](C[C@@H]23)[C@H]14,0.3%,-0.3%,-5.0%,0.2%,-1.8%,0.0%,
C[C@H](N[C@@H](C)CCc1ccccc1)[C@H](O)c1ccc(O)cc1,3.3%,-10.6%,?,-0.5%,-1.3%,1.6%,
CCCC[N+]1(C)[C@@H]2CC(OC(=O)[C@@H](CO)c3ccccc3)C[C@H]1[C@H]1O[C@H]12 (stereo not given in full),3.3%,-3.7%,-18.1%,4.1%,-2.3%,0.0%,
Cn1nc(Cc2ccccc2)nc2c(=O)n(C)c(=O)nc1-2,.,.,.,.,.,.,Hsp90-TPR2A inh=+
C=CCN1CC[C@@]23CCCC[C@@H]2[C@@H]1Cc1ccc(O)cc13,-1.6%,-0.1%,20.8%,-2.7%,-6.0%,1.1%,
O=S(=O)(O)F,.,2.1%,23.1%,0.6%,?,.,
O=C(O)c1ccccc1-c1c2cc(Br)c(=O)cc-2oc2[c]([Hg])c(O)c(Br)cc12,15.3%[20.5 µM],i,15.8µM*!,0.8%[20.6 µM],-7.7%[26 µM],-1.2%[20.6 µM],
C[C@@]12CCC3C(CCC4=CC(=O)CC[C@]43C)C1CCC2O (stereo not given in full),.,.,31.6µM*,.,.,.,
O=C(O)C(Cl)(Cl)Br,.,7.8%,-10.5%,0.5%,-3.4%,.,
CCn1nc(-c2cccs2)nc2c(=O)n(C)c(=O)nc1-2,0.2%,-8.1%,8.4%,-0.4%[57.5 µM],1.58µM*,4.0%,Hsp90-TPR2A inh=+
CCC1C(=O)OCC1Cc1cncn1C (stereo not given),-7.8%,39.8µM*,4.3%,.,-1.4%,1.4%,
C=CCN1CC[C@]23c4c5ccc(O)c4O[C@@H]2C(=O)CC[C@@]3(O)[C@H]1C5,2.9%,1.2%,6.2%,2.2%,-6.6%,0.0%,
CC[n+]1c(-c2ccccc2)c2cc(N)ccc2c2ccc(N)cc21,.,0.316µM*,?,-1.0%,-18.4%,.,
O=C1Nc2ccccc2C2(CCN(CCc3ccc(C(F)(F)F)cc3)CC2)O1,.,.,15.8µM*,0.2%,.,.,
CC(=O)[C@H]1CC[C@H]2[C@@H]3CCC4=CC(=O)CC[C@]4(C)[C@H]3CC[C@]12C,.,83.3%,?,-0.1%,?,-2.2%[20.6 µM],
